High-throughput results deposited in PubChem by National Center for Advancing Translational Sciences (NCATS).
Giardia FBPA inh: qHTS Assay for Inhibitors of Fructose-1,6-bisphosphate Aldolase from Giardia Lamblia; A8B2U2; purified Giardia FBPA; Potency, µM (doses to about 59.6 µM), without a hit: at the top dose activity, negative = inhibition, actives largely listed as inhibitors; 290,000 tested, 0.71% active; also: nearly all actives have a fitted effect of over 55% in size
Target sequence (A8B2U2 whole entry, looked up): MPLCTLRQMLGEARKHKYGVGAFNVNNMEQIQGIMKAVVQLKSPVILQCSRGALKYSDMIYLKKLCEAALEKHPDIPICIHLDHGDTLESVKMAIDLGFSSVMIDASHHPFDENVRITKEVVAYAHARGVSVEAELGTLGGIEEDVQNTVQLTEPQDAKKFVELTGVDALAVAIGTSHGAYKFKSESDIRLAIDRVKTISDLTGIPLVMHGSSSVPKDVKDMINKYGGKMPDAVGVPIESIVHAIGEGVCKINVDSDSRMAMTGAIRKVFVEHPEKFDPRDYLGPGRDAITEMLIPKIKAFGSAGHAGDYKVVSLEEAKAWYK
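40 nM FBPA preincubated 10 min at RT with compound (up to 57.5 uM final), then substrate plus GAPDH/TPI/NAD/arsenate coupling and diaphorase/resazurin added. Fluorescence read after 20 min at RT, 525/598 nm.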
Cruzain Triton: qHTS Assay for Promiscuous and Specific Inhibitors of Cruzain (with detergent); AID 1478, 2009; 200,000 tested, 0.43% active; Potency, µM, without a hit: max response, negative = inhibition, most hits filed as inhibitors; purified cruzain, Z-FR-AMC fluorescence, 0.01% Triton; Cruzipain (Trypanosoma cruzi), P25779;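 also: plate controls were neutral wells for no effect and buffer without enzyme for full effect; nearly all actives have a fitted effect of over 40% in size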
Target sequence (P25779 123-467 limits assumed): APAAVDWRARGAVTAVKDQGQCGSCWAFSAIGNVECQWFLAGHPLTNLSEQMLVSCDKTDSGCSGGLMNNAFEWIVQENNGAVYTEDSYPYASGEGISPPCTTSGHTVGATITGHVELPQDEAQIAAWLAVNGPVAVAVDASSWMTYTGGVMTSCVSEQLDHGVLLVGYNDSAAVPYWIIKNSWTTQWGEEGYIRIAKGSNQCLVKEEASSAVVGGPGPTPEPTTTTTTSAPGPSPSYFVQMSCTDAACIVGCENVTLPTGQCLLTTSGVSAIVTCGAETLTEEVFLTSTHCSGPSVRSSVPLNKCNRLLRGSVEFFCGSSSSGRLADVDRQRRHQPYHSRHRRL
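Cruzain (1.5 nM) preincubated 15 min at RT with compound in 100 mM sodium acetate pH 5.5, 5 mM DTT, 0.01% Triton X-100. Reaction started with 2 uM Z-FR-AMC; AMC fluorescence (ex 360/em 450 nm) change over 60 s gave rate.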
Cruzain inh noDet: qHTS Assay for Promiscuous and Specific Inhibitors of Cruzain (without detergent); Cruzipain (Trypanosoma cruzi), P25779; purified cruzain, Z-FR-AMC fluorescence, no detergent; Potency, µM, for inactives: max response, negative = inhibition, actives largely listed as inhibitors; 200,000 tested, 2.3% active; AID 1476, 2009;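 also: plate controls were enzyme without inhibitor for no effect and buffer without enzyme for full effect; nearly all actives have a fitted effect of over 40% in size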
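Detergent-free condition (0.00005% Triton X-100) in acetate buffer pH 5.5 with DTT. 1.5 nM enzyme and compound were pre-mixed 15 min, then 2 uM Z-FR-AMC substrate added; reaction progress from fluorescence change between first and third reads (60 s).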
Starred values were filed as active, the others as inactive; ? = inconclusive; · = no result shown; [ ] = another dose, or the depositor's remark. The sample as a whole holds a higher share of hits than the screen did. Calls follow the shape of the dose curve; as a rule, active = well fitted curve in the direction sought with a large enough effect; inconclusive = small, poorly fitted or top-dose-only effect, or another doubt; inactive = no such curve, though single readings can be large; an effect the other way counts as inactive or inconclusive. Unless noted, % is scaled to controls: 0 for no effect and ±100 for the full control effect; potency is read from the fitted curve at half-maximal effect.

SMILES	Giardia FBPA inh	Cruzain Triton	Cruzain inh noDet
Cc1ccc(C#N)cc1	·	0.8%	-0.7%
O=C(Nc1ccccc1-c1nc2ccccc2[nH]1)c1ccc(S(=O)(=O)N2CCCCC2)cc1	-4.5%	-3.8%	10µM*
COc1ccc(OC)c(NS(=O)(=O)Cc2ccccc2)c1	-20.1%	-2.1%	31.6µM*
COC(=O)[C@H](COC(C)(C)C)NC(=O)O[C@@H]1C(=O)c2cc(Br)ccc2O[C@H]1c1cccc(OC)c1	0.5%	-1.1%	4.8%
Oc1cc(O)c2c(c1)O[C@H](c1ccc(O)c(O)c1)[C@@H](O)C2	-5.4%	2.3%	15.8%
CCOC(=O)/C(=C\Nc1ccccc1C(F)(F)F)Sc1ncc(C(F)(F)F)cc1Cl	-17.9%	-3.3%	?
Cc1ccc(-n2c(=O)c3ccc(C(=O)NCc4ccccc4Cl)cc3n(CC(=O)Nc3cccc(F)c3)c2=O)cc1	·	-2.4%	-6.3%
O=C(Nc1noc2ccccc12)c1ccc(F)cc1	·	-1.8%	1.5%
CCc1ccc(N2C(=O)CSC23C(=O)N(Cc2ccc(C)cc2)c2ccccc23)cc1 (stereo not drawn)	·	-8.6%	-25.6%
N#Cc1c(N)sc2c1CCCCCC2	-18.0%	-6.2%	4.6%
N[C@@H](Cc1[nH]nc2ccccc12)C(=O)O	·	3.1%	8.1%
CCOC(=O)c1c(NC(=O)C2COc3ccccc3O2)sc2c1CCN(Cc1ccccc1)C2 (stereo not drawn)	-5.6%	-4.5%	1.8%
c1ccc(CC2CCN(c3nc4ccccc4n4nnnc34)CC2)cc1	0.6%	-1.3%	25.1µM*
O=C(COc1ccc(Br)cc1)Nc1cc(S(=O)(=O)N2CCCCC2)ccc1N1CCCCC1	0.2%	-5.1%	?
CC(=O)Nc1sc(C)c(C)c1C(=O)OCC(=O)Nc1cc(S(=O)(=O)N2CCCCC2)ccc1Cl	0.8%	-5.1%	25.1µM*
Cc1noc(-c2ccc(CSCCC(=O)O)cc2)c1NC(=O)OC(C)c1ccccc1Cl (stereo not drawn)	28.3%	·	·
CC(=O)c1ccsc1-c1c(C)cc2oc(=O)cc(-c3ccccc3)c2c1C	19.2%[89.2 µM]	1.3%	35.5µM*
CC(C)(C)c1ccc(C(=O)N2CCC(c3nc4ccccc4o3)CC2)cc1	·	-10.4%	-0.9%
CCN(Cc1nc(-c2ccc(OC)c(OC)c2)no1)S(=O)(=O)c1ccc(OC)cc1	·	-6.5%	?
C/C(=N\NC(=O)c1cccc2ccccc12)c1ccccn1	9.6%	·	·
O=C(Nc1nc2c(s1)CCCC2)c1cccc(S(=O)(=O)N2CCCc3ccccc32)c1	-3.6%	-5.7%	25.1µM*
CC1CCC(NC(=O)Cn2ncc3c4ccccc4n(Cc4ccc(Cl)cc4)c3c2=O)CC1 (stereo not drawn)	·	-2.4%	2.3%
CC(=O)N[C@@H]1CONC1=O	·	-1.8%	3.7%
CC(=O)C(=Cc1ccc(C(=O)O)cc1)C(C)=O	1.8%	·	·
CCOC(=O)C1C(C)=C(Nc2ccc(OC)cc2)C(=O)N1c1ccc(OC)cc1 (stereo not drawn)	-5.3%	-1.5%	12.6µM*
SMILES	Giardia FBPA inh	Cruzain Triton	Cruzain inh noDet
C/C=C1\C(=O)C[C@H]2[C@@H]3CCC4=CC(=O)CC[C@]4(C)[C@H]3CC[C@]12C	·	-8.7%	-0.6%
CC(C)[C@@H](C)/C=C\[C@@H](C)[C@@H]1CC[C@H]2C3=CC=C4C[C@@H](O)CC[C@]4(C)[C@H]3CC[C@]21C	·	1.5%	3.7%
COc1ccc(-c2nnc(SCC(=O)Nc3cccc(C(F)(F)F)c3)s2)cc1	·	-2.3%	-19.1%
COc1ccc(-c2nc(-c3ccccc3)c(-c3ccccc3)[nH]2)cc1Br	·	-0.5%	3.16µM*
NC(=S)N=Nc1c(O)n(CCCl)c2ccc(Br)cc12	-12.1%	·	·
Cc1ccc(S(=O)(=O)Oc2cccc(/C=N/n3cnnc3)c2)cc1	-24.2%	-5.4%	5.8%
CCc1ccc(C(=O)c2cn(Cc3ccccc3)c3cc(OC)c(OC)cc3c2=O)cc1	·	-11.2%	?
CCS(=O)(=O)N1Cc2ccccc2CC1C(=O)Nc1nc2c(C)cccc2s1 (stereo not drawn)	0.1%	-11.7%	25.1µM*
CCOc1ccc(OCC)c(Nc2cc(C)nc3nc(-c4ccco4)nn23)c1	·	0.7%	0.7%
CC1CCN(C(=O)N2c3ccccc3Sc3ccccc32)CC1	1.7%	-3.4%	-10.9%
CCOC(=O)CC1C(=O)NCCN1C(=O)c1cc2c(=O)n3ccccc3nc2s1 (stereo not drawn)	?	22.4µM*	0.4%
COc1cccc(Cn2c(=O)c(-c3ccccc3)nc3cnc(N4CCNCC4)nc32)c1	2.9%	4.0%	-6.1%
Cc1cccc(OCCC(=O)NCC(=O)Nc2cccc(C)c2C)c1	15.8µM*	-2.0%	11.8%
Fc1ccc(Nc2nc3nonc3nc2Nc2cccc(C(F)(F)F)c2)cc1	·	-12.5%	-5.2%
CCS(=O)(=O)N1Cc2ccccc2CC1C(=O)Nc1nnc(SCc2c(Cl)cccc2Cl)s1 (stereo not drawn)	3.4%	-1.5%	7.94µM*
COc1cccc(-c2nc(NC3CCNCC3)c3ccccc3n2)c1	-7.9%	7.9%	-6.3%
O=[N+]([O-])c1ccc(C2Oc3ccccc3C3CC(c4ccccc4)=NN32)s1 (stereo not drawn)	-26.1%	-11.2%	15.8µM*
CCOC(=O)c1c(NC(=O)C2=C(C)NC(=S)NC2c2ccc(F)cc2F)sc(C)c1C (stereo not drawn)	2.3%	-4.0%	?
Cc1cc2oc(=O)cc(-c3ccccc3)c2c(C)c1-c1cccc(N)c1	7.8%[89.2 µM]	2.3%	?
CCOC(=O)c1ccccc1NC(=O)COC(=O)CC(C)(C)CC1=NS(=O)(=O)c2ccccc2N1	·	-0.7%	?
CC(=O)OC1=CC2=CC[C@H]3[C@H]4CCC(=O)[C@@]4(C)CC(=O)[C@]3(S)[C@]2(C)CC1	·	-3.7%	-1.8%
COc1ccc(CN(Cc2ccco2)c2cnc(S(C)(=O)=O)nc2C(=O)Nc2ccc(C)c(Cl)c2)cc1	·	-1.7%	7.94µM*
O=C(Nc1ccccc1N1CCCC1)c1cc2ccccc2o1	15.4%	-2.0%	-12.6%
Cc1cc(C)c(Cn2c3ccccc3c3cnn(CC(=O)NC4CCC(C)CC4)c(=O)c32)c(C)c1 (stereo not drawn)	·	-2.2%	2µM*
c1ccc(-c2n[nH]c3c2oc2ccccc23)cc1	-5.6%	1.1%	-15.0%
SMILES	Giardia FBPA inh	Cruzain Triton	Cruzain inh noDet
COC(=O)c1ccc(N/C=C\C(=O)c2ccc3c(c2)OCO3)cc1	12.5%	·	·
CC(=O)[C@H](CC(C)C)NC(=O)[C@@H](CC(C)C)NC(=O)[C@H](CC(C)C)NC(=O)OCc1ccccc1	9.5%	0.0035µM*	0.0126µM*
COc1ccccc1NC(=O)c1cc(Cl)ccc1NC(=O)c1ccco1	0.8%	-2.7%	2.9%
Cc1ccccc1-c1nc(C(N)=O)c2c(n1)n(-c1ccc3c(c1)OCO3)c(=O)n2C	·	-2.7%	-9.7%
Cc1ccc(S(=O)(=O)c2cn(CC(=O)Nc3ccccc3)c3cc4c(cc3c2=O)OCO4)cc1	·	-2.5%	1µM*
O=C(Nc1ncc(Cc2cccc(C(F)(F)F)c2)s1)c1ccc(-c2cccc([N+](=O)[O-])c2)o1	7.0%	-4.5%	10µM*
